# Data reported in PubChem BioAssay (Tox21).
# Active and inactive are the calls of the source. Calls follow the shape of the full dose curve. Residues, ends and D or L forms follow the SMILES beside them.
# Target: Acetylcholinesterase (Homo sapiens) (UniProt P22303)
# Assay: Acetylcholinesterase (AChE) small molecule antagonists: enzyme-based qHTS assay with human liver microsomes (AID 1347399); also: nearly all actives have a fitted effect of over 60% in size
# Settings: Potency: qHTS inhibition; outcome: qHTS inhibition; series mostly up to 115 µM; activity change, negative = inhibition: at the top concentration
# In short: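 Recombinant human AChE (50 mU/mL in the enzyme mix) and human liver microsomes (0.25 mg/mL final) were preincubated with compound and NADPH (0.25 mg/mL final) for 30 min at 37 C. Acetylthiocholine/DTNB was then added; thiocholine was read colorimetrically after 10 min at room temperature.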
# % is scaled to controls: 0 for no effect and ±100 for the full control effect.
# Sequence of Acetylcholinesterase (Homo sapiens) (P22303 whole entry, looked up): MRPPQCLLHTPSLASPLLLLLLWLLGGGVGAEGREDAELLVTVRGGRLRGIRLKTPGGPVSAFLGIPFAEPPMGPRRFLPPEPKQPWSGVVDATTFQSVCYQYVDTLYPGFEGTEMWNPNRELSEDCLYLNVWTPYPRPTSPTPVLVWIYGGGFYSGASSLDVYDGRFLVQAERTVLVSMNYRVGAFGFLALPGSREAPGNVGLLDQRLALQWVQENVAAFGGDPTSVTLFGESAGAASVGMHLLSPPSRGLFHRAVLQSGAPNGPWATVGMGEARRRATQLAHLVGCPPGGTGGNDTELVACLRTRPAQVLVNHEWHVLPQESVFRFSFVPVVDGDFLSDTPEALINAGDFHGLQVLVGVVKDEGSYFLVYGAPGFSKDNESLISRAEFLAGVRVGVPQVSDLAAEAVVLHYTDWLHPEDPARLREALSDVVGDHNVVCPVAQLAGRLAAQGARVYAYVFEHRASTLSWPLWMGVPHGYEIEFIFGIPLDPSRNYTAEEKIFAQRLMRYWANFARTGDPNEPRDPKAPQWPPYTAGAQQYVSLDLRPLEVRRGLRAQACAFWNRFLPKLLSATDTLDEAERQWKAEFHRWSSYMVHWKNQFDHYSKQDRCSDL
row,Compound,"activity change, negative = inhibition"
1,C[C@]12CC[C@H]3C(=CCc4cc(O)ccc43)[C@@H]1CCC2=O,-5.36% (inactive)
2,C=CCOc1c(Br)cc(Br)cc1Br,2.06% (inactive)
3,CC(C)=CCC/C(C)=C\C#N,0.0764% (inactive)
4,NC(=O)c1ccccc1[N+](=O)[O-],-3.09% (inactive)
5,CC1(C)C(=O)N(CO)C(=O)N1CO,-0.185% (inactive)
6,CC1(C)O[C@@H]2C[C@H]3[C@@H]4CCC5=CC(=O)CC[C@]5(C)[C@@]4(F)[C@@H](O)C[C@]3(C)[C@]2(C(=O)CCl)O1,-3.02% [at 53 µM] (inactive)
7,CCCCCOC(=O)CCCC,0.492% (inactive)
8,CC(C)(C)c1cc(CCC(=O)NN)cc(C(C)(C)C)c1O,1.38% (inactive)
9,CN1CCCC(n2nc(Cc3ccc(Cl)cc3)c3ccccc3c2=O)CC1 (centres undefined),-4.97% [at 53 µM] (inactive)
10,CCc1cccc(C)c1N(C(=O)C(=O)O)C(C)COC (centres undefined),-4.19% (inactive)
11,C=CCN1CCc2nc(N)sc2CC1,0% [at 53 µM] (inactive)
12,CC(C)CCCCOC(=O)c1ccccc1C(=O)OCCCCC(C)C,-0.511% (inactive)
13,CCC(Cl)CCC(Cl)C(Cl)CC(Cl)C(Cl)C(Cl)CCl (centres undefined),-5.18% (inactive)
14,Cc1ccccc1S,-0.731% [at 53 µM] (inactive)
15,CCCc1ccc(OC)cc1,0.526% (inactive)
16,CC(C)COC(=O)COc1cc(Cl)c(Cl)cc1Cl,-0.824% (inactive)
17,CC(C)(C)c1ccc(N)cc1,1.42% (inactive)
18,FC1(F)C(F)(F)C(F)(F)C2(F)C(F)(F)C(F)(F)C(F)(F)C(F)(F)C2(F)C1(F)F (centres undefined),-0.308% [at 53 µM] (inactive)
19,CCCCOCCOC(=O)c1cccnc1,2.05% [at 53 µM] (inactive)
20,CCCCN(CCCC)C(C(N)=O)c1ccc(OC)cc1 (centres undefined),-0.136% [at 53 µM] (inactive)

row,Compound,"activity change, negative = inhibition"
1,O=C(O)c1c(Cl)cccc1Cl,0.49% (inactive)
2,CCCCCCCCCI,-0.475% (inactive)
3,Cc1cc(=O)c2c(O)c3c(O)cc(=O)c4c3c3c(cc(O)c1c23)C(C)(C)C=4O,0.168% [at 23.6 µM] (inactive)
4,CCOC(=O)C(C)Oc1ccc(Oc2nc3ccc(Cl)cc3o2)cc1 (centres undefined),-1.76% (inactive)
5,O=C(C(Cl)Cl)N1CCOC12CCCCC2,0.124% (inactive)
6,CC(=O)N[C@@H](CO)C(=O)N[C@@H](CC(=O)O)C(=O)N[C@@H](CCCCN)C(=O)N1CCC[C@H]1C(=O)O (Ac-SDKP-OH),-1.01% [at 53 µM] (inactive)
7,CC(C)SCc1ccco1,2.55% [at 53 µM] (inactive)
8,CCCCCCCCCCCCOC(C)=O,0.219% (inactive)
9,OCCC(O)CO (centres undefined),1.38% (inactive)
10,CCO[Si](C)(OCC)OCC,0.0702% (inactive)
11,CC(=O)CCc1ccc(O)cc1,-0.163% (inactive)
12,COc1nc(C)nc(Cl)c1NC1=NCCN1,-0.836% [at 53 µM] (inactive)
13,N#CCCOCCC#N,-4.38% (inactive)
14,CN(C)C(=O)Nc1ccc(Oc2ccc(Cl)cc2)cc1,0.291% (inactive)
15,CC(C)=CCCC(C)C=O (centres undefined),3.52% (inactive)
16,CCN(CC)CC(=O)OCC(=O)[C@@]1(O)CC[C@H]2[C@@H]3CCC4=CC(=O)CC[C@]4(C)[C@H]3[C@@H](O)C[C@@]21C,0.504% [at 53 µM] (inactive)
17,CCCCCCCCCCCCCCN(C)C,0.379% [at 23.6 µM] (inactive)
18,CC(C)(CCl)c1ccccc1,-5.63% (inactive)
19,CC(=O)CC(=O)Nc1ccc2[nH]c(=O)[nH]c2c1,1.86% (inactive)
